From PubChem BioAssay (NCI) come the findings set out here.

Values joined by “and” are separate entries in the source; they are usually repeats but may differ in a detail not shown here. Identical values can stand only once. This is part of a sample that, as a whole, favours compounds with a hit. Of some 83,000 tested, about 20% had one in any assay.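 Values shown are percent growth following 48 h exposure of cells in 96-well plates to a single concentration of compound; below 10 was considered active.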 Active and inactive are the calls of the source.

This test concerns MDA-MB-468 breast. As to the kind of experiment: NCI-60 one-dose screen, 48 h (100 = growth as untreated, 0 = no growth, -100 = all killed). Particulars: 10 µM unless noted.
For `CC(O)C(O)C(O)C(O)C(O)C(=O)NNc1ccccc1` (stereo not given), the growth was 96.5% (inactive).
With `CCOC(=O)c1ccc2c(c1)nc(/C=C/c1ccc(Cl)cc1)n2-c1cc(C(C)(C)C)[nH]n1` the figure was 58.8% (inactive); with `COc1ccc(/C=C(/C(=O)n2cnnn2)c2cc(OC)c(OC)c(OC)c2)cc1`, 13.6% (inactive); with `CCOC(=O)c1c2c(n3ccc(NC(=O)CCN(CC)CC)cc13)C(=O)c1ncccc1C2=O`, 81.7% (inactive).
For `O=C(/C=C/c1cc2ccccc2[nH]c1=O)c1ccc(Cl)cc1`, the growth was 15.4% (inactive).
With `Nc1c(C(=O)Nc2ccccc2Cl)sc2nc3c(cc12)C(O)CCC3` (stereo not given) the figure was 25.7% (inactive).
Regarding `CCOC(=O)C1=C(Nc2ccc(OC)cc2)C(N)=NC1=N`, the growth is 31.9% (inactive).
With `C#C[C@]1(O)CC[C@H]2[C@@H]3CC=C4c5sc(Nc6cc(OC)ccc6OC)nc5CC[C@]4(C)[C@H]3CC[C@@]21C` the figure was 9.15% (active).
With `O=C(N/N=C/c1ccc(O)c(O)c1)c1sc2ccccc2c1Cl` the figure was 88.8% (inactive); with `N=c1ccn2c(n1)O[C@@H]1[C@@H](O)[C@H](CO)O[C@@H]12`, 77.1% (inactive); with `Cn1c2nc3ccccc3c-2nc2ccccc21`, 75.4% (inactive).
The figure for `CN1CCN(c2ccc3c(C(N)=O)c(NC(=O)c4ccc(C(C)(C)C)cc4)sc3c2)CC1` is 90.7% (inactive); for `COc1cc(C(C)=C(c2ccc(OCCN(C)C)cc2)c2ccc(OCCN(C)C)cc2)ccc1F` it is 93.3% (inactive).
Regarding `COc1ccc2sc3cccc(NCCN(C)C)c3c(=O)c2c1`, the growth was 52.3% (inactive) and -82% (active).
As for `COc1ccc(-c2nc(-c3ccccc3)c(-c3ccccc3)[nH]2)cc1OC1CCCCC1`, the growth is 73.1% (inactive).
The figure for `COc1ccc(OC)c(Nc2nnc(-c3ccc(O)c(OC)c3)o2)c1` is 71.7% (inactive).
`O=C(Nc1ccc(Cl)cc1F)c1ccccc1O`: the growth is 6.26% (active).
The figure for `CC(=O)O[C@H]1C(=O)[C@@]2(C)C([C@H](OC(=O)c3ccccc3)[C@]3(O)C[C@H](OC(=O)[C@H](O)[C@@H](NC(=O)c4ccccc4)c4ccccc4)C(C)=C1C3(C)C)[C@]1(OC(C)=O)CO[C@@H]1C[C@@H]2O` (stereo not given in full) is -11.7% (active); for `Cc1cccc(N2CCN(CC(O)COc3ccc(Cl)cc3)CC2)c1` (stereo not given) it is 107% (inactive); for `COc1cc2c(cc1O)CC[C@@H]1[C@@H]2CC[C@]2(C)[C@@H](NCCN(C)C)CC[C@@H]12` it is -85.1% (active).
With `NC[C@@H]1O[C@H](O[C@@H]2[C@@H](CO)OC(O[C@@H]3[C@@H](O)[C@H](N)C[C@H](N)[C@H]3OC3O[C@H](CN)[C@@H](O)[C@H](O)[C@H]3N)[C@@H]2O)[C@H](N)[C@@H](O)[C@@H]1O` (stereo not given in full) the figure was 110% (inactive); with `CC1(c2ccc(Br)cc2)NC(=O)NC1=O` (stereo not given), 110% (inactive); with `COc1ccc(CNCCN2C(=O)c3ccc4c5c(ccc(c35)C2=O)C(=O)N(CCNCc2ccc(OC)cc2)C4=O)cc1`, -94.3% (active).
With `CCc1oc2ccccc2c1C(=O)c1cc(Br)c(O)c(Br)c1` the figure was 6.28% (active); with `CC[C@H](Nc1nc(N)nc(C2CC2)c1C#N)c1nc2cccc(NCc3ccc(C(=O)NO)cc3)c2c(=O)n1-c1ccccc1`, -23% (active); with `CCCCCC(=O)N(CCCC)CCCC`, 97.8% (inactive).
As for `O=C(OCC1OC(n2cc(C(F)(F)F)c(=O)[nH]c2=O)CC1OC(=O)c1ccc([N+](=O)[O-])cc1)c1ccc([N+](=O)[O-])cc1` (stereo not given), the growth is 85.3% (inactive).
With `COc1ccc(N2CCN(CC(=O)N3CCN(c4nnc(-c5ccc(Cl)cc5)c(-c5ccc(Cl)cc5)n4)CC3)CC2)cc1` the figure was 78.6% (inactive).
The figure for `COc1ccc2c(CCC(c3ccccc3)c3ccccc3)c3[n+](cc2c1OC)CCc1cc2c(cc1-3)OCO2` is -29.9% (active); for `O=c1c2cc(F)ccc2sc2c(N3CCNCC3)nc3ccccc3c12` it is -41.2% (active).
With `O=C(N/N=C/c1ccc(O)cc1O)c1cccnc1` the figure was 6.57% (active); with `CC(C)Cc1ccc(C(C)C(=O)NCc2ccc(Cn3c(=O)sn(CCCCl)c3=O)cc2)cc1` (stereo not given), 80.8% (inactive) and -83.8% (active).
For `Cn1nc(N)c2cc([C@@H]3Nc4ccc5[nH]ncc5c4[C@H]4C5CCC(C5)[C@@H]34)ccc21` (stereo not given in full), the growth was -2.64% (active).
The figure for `CCCCNc1ccc(Nc2ccccc2)cc1` is 11.4% (inactive); for `O=C1Nc2ccccc2C12CC(c1ccccc1)=NN2` (stereo not given) it is 66.4% (inactive).
The figure for `C/C=C/C/C=C/[C@H](C)C[C@H](O)[C@@H]1C[C@@H]2O[C@H]2/C=C/[C@@H]2OC(C)(C)O[C@H]2/C=C/C[C@H](C)CC(=O)O1` is 59.8% (inactive); for `O=C(Nc1cccc(Cl)c1)c1ccc(Cl)cc1Cl` it is 96.9% (inactive).
With `COc1cccc(C(=O)Nc2cccc(C#Cc3cccc4[nH]nc(N)c34)c2)c1` the figure was 24.5% (inactive).
Take `COc1cc(C(=O)NC(=S)Nc2ccc3ccccc3c2)cc(OC)c1OC`: the growth is 95.5% (inactive).
The figure for `COc1cc(-c2ccc[nH]2)[nH]c1/C=C1\N=C(C)C(C(=O)NC(C)C)=C1C` is 44% (inactive).
